Assay results as given in the supplement of paper PMC12632987.

T1: USP38, Q8NB14
T1 chain: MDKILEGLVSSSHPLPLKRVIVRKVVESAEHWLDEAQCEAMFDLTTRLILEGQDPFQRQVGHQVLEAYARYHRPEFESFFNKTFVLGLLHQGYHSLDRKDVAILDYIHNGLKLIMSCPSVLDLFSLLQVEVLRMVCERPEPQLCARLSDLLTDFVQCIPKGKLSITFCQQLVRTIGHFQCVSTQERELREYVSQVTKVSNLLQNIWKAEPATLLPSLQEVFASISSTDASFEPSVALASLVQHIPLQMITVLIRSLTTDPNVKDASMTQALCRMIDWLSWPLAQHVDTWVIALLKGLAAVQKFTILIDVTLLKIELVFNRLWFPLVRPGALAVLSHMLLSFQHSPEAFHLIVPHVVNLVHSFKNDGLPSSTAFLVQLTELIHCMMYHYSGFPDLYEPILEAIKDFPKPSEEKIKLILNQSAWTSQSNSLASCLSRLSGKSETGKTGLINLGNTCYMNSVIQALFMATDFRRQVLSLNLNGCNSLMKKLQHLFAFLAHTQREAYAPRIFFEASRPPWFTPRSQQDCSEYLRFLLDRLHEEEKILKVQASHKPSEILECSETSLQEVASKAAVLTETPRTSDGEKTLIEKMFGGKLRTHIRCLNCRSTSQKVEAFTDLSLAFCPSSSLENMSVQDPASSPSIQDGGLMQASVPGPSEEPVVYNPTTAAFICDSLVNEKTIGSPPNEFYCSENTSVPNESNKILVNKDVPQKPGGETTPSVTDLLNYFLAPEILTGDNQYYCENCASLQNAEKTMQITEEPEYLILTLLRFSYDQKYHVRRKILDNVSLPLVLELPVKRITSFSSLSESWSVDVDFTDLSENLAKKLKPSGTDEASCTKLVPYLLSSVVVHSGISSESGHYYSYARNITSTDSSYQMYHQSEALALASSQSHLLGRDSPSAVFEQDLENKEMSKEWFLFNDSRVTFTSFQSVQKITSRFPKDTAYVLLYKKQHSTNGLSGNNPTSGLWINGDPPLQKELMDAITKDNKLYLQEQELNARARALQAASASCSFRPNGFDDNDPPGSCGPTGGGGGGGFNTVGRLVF

B1: usp_38_diff_out_16_109_172 (protein)
chain: SADAEADRLLAEAAIENLRALAEEARRELERLEAKGASEEVLAAYRALAETAEAAAATIEAALAAGKDIRATTDAQWDAVGAAAARASELREAEARARSA
B2: usp_38_diff_out_16_25_197 (protein)
chain: SVEALLEAHDLIGRAAGYVLRARESEDPEEQRKLLREALEHLEEALKLLEEKLKIDPEKAKEIKKLIEEAKKLLEEGAPIEEVIAVVEKAIDLAVDALNE
B3: usp_38_diff_out_16_109_174 (protein)
chain: SAQEEADREYALAVIENLKKLAKEAEEELKKLKARGASEEVLKAYEELAKTAKEAAKALEEALKAGEDLRAIANEKWDEVGKKAAEAAELLREEVRRRSA
B4: usp_38_diff_out_16_25_190 (protein)
chain: NVEALLRAHDELGRAAGYIVLAREHADSPEVKELLREAIESLERALRIAEEELHIPEEVAEKVKKLIEEAKKLLEEGADPEEVIKKLEEALDLLAEALAE
B5: usp_38_diff_out_16_109_184 (protein)
chain: SADEEADRLLAEASIKNFRDLSKDARAEAERLKARGASQAVIDAYNELAKTAEAAAEEIEKALEAGEDLRAVTDAQWDKVGAAAKKANDLRRAEARARTA
B6: usp_38_diff_out_16_109_175 (protein)
chain: SAQAEADRAFAEAAIANFRSLAADARARLARLEARGASPEVLAAYADLAATATAAAAALEAALAAGEDLRAAANAAWDAVGAAAARAARLLQEEVRRRSA
B7: usp_38_diff_out_16_109_179 (protein)
chain: SAQAEADRAFAEAAIANFEALAADAEAELARLKARGASPEVLAAYQALADTARAAAAALRAALAAGEDLRAATNAKWDEVGAKAAEAAELRRAEVRRRSA
B8: usp_38_diff_out_16_25_193 (protein)
chain: NVEALLRAHDALGRAAGYVVRARELGESPEARELLREAIRALREALRILREELRIPEEVARRIEEAIERAERLLEAGEPVEEVIEALEEAIDLAAAALAA
B9: usp_38_diff_out_16_25_199 (protein)
chain: NVEALLKAHDELGKAAGYILEAREHLDSPEVKELLEKAIEHLEEALKIMKEELKIPQETAKKIQELIEKAKKLLEEGADPEEVIKALEEAIDAAADALAS
B10: usp_38_diff_out_16_25_191 (protein)
chain: SVEALLRAHDKLGEAAGYILQAKEKKDSEEARKLLEKAVKALEEALKILVEELKIDPKDAEEIEKLIKEAKKLLKEGAPVEEVIKVLEKAVDAAAKALAK
B11: usp_38_diff_out_16_109_183 (protein)
chain: SADEEAARLLAEASIKNFRNLAKEAQAALAKAQARGASADVLAALQDLADTAKAAAERIEKAIKEGKDLLAVTNAEWDAVGAAAARARELREAETRARSA
B12: usp_38_diff_out_16_37_203 (protein)
chain: SAAEVEALMARLREAVERARELIERARRAIEEGADEAEIERLLEEATRALEEAGRALAEILLLDPARYPEARALYDETAARFGEVVAEARDARRERRARA
B13: usp_38_diff_out_16_25_188 (protein)
chain: NVEALLEAHHHLGLAAGYIVLAKEHKDSEKAREYLEKAIEHLEEALRILEEELNIDEETAEEIRKLIEKAKKLLKEGAPVEEIIKLLEEAIDLMAKALAE
B14: usp_38_diff_out_16_13_187 (protein)
chain: SELEKLLKKLEELTKKAEEKKKELEKLIKEGAPKEEIREKLEELRELLIEAAGTILEIRNLMVEKANEEQRKKAREKLKEAEEKLNEAINLYVEKELELA
B15: usp_38_diff_out_16_109_185 (protein)
chain: AAQREADRALAEAAIANFRALAAEARARAAALRARGAPQAVIDAYDDLAATADAAAAALEAALAAGEDLRAAVDREWDAVGAAAAAAEALRRAATAARSA
B16: usp_38_diff_out_16_109_180 (protein)
chain: SAEAEADKAYAEAVIANLEALAKAAEAELKKLKARGASPEVLAAYQALRDTAKAAAATLKAALAAGEDLRAIADAQWDAVGAAAAAAAALRRAEVAARSA
B17: usp_38_diff_out_16_25_196 (protein)
chain: EVEALLRAHDEIGRAAGLVLRAREEEDPERQRELLREALEHLRRALEILREELRVDEETARELEELIERAERLLEEGAPAEEVIAVIEEAIDLAVDALAE
B18: usp_38_diff_out_16_109_176 (protein)
chain: SAQAEADRAFAEAVVANLRALAEDAEARLARLEARGASPAVLAAYRDLADTARAAAAALEEAIAAGEDLRAIANAQWDRVGAAAARAADLLRAEVDARSA
B19: usp_38_diff_out_16_25_194 (protein)
chain: EVEALLKAHDEIGWAAGKLLEAKESKDPEEQKKLLEEALKHLEKALKILKEELKIDEETLKKIEELIKKAKKLLKEGAPFEEVIKTLEEAIDLAVDALNK
B20: usp_38_diff_out_16_25_200 (protein)
chain: SVEALLEAHDHLGEAAGHILRAKESKDEEEKKKLLEEAIKHLEKALKIMKEKLKIPEEVAEEIEKKIERAKKLLEEGAPFEEVIKELEEAIDLAAKALAA
B21: usp_38_diff_out_16_109_182 (protein)
chain: AAEEEAARLLAEASIANFEALAEEARAQLAKAQARGASPEVLAALQDLADTARAAAAAIRRALEAGEDLRAVTDAQWDAVGAAAARANRLREAETDARSA
B22: usp_38_diff_out_16_109_171 (protein)
chain: SADEEADRLLAEAAIRNLRALAEAAEAELEKLEARGASPEVLAAYRDLAELARRAAEEIERALEEGRDLRETTDREWDRVGAAAARAAELRRAEARRRSA
B23: usp_38_diff_out_16_25_195 (protein)
chain: SVEALLRAHDLIGRAAGLVLRARESEDPEEQRRLLEEAIRHLEEALELLKEELKIDEETAEKIEKLIEEARRLLEEGAPFEEVIKVLEEAIDLAVDALAK
B24: usp_38_diff_out_16_109_181 (protein)
chain: SAEEEAAREYAEAAVANFRALAADAEARLARLEARGASPEVLAAYRDLAATARAAAAALEAAIAAGEDLRAAADAQWDAVGAAAARAAEIRRAEVRRRSA
B25: usp_38_diff_out_16_109_178 (protein)
chain: SAEDEANVEYAKAVIENLEKLAEEAEAELKRLQARGASAEVLAAYQKLADLAKEAAERLKKALAEGKDLRAIADEEWDRVGAAAAEAAELRQQEVRARSA
B26: usp_38_diff_out_16_25_201 (protein)
chain: EVEALLEAHDHLGDAAGYVLRAKESEDEEERKRLLREALESLRRALDILRERLHIPEEEAERIEALIEEAERLLEEGAPFEEVIAVVEEAIDLAAEALAR
B27: usp_38_diff_out_16_25_192 (protein)
chain: SVEALLRAHDLLGEAAGYILEAKEHKDSPKARELLEKAIKSLEEALRVMKEELKIDEEKAEEIEKLIKEAKKLLKEGAPVEEVIKVLEEAVDKAADALAE
B28: usp_38_diff_out_16_25_189 (protein)
chain: SVEALLKAHEELGEAAGYIVQARENKDKPEARELLKKAIESLEKALEILEKELKIDEKVAKEIREKIERARKLLEEGKPVEEVIKELEEALDLAIEALAK
B29: usp_38_diff_out_16_25_202 (protein)
chain: EVEALLRAHDELGEAAGYILRARESEDEEERKKLLREALESLEKALDIMKKELKIPEEVAKKIQELIDEAKEKLEAGAPFEEVIKLLEEAIDLAAEALAA
B30: usp_38_diff_out_16_109_186 (protein)
chain: SEQAESDRLLAEAAIANFKALAADARAEAARLKAKGASQAVIDAYNALADTATAAAAALEAALAAGEDLRATLDAQWDAVGAAAAAARDLREAETAARSA
B31: usp_38_diff_out_16_109_173 (protein)
chain: SQQAEGDRLFAEAAAANFRSLAEDAEAALARAKERGASPEVLAALQDLADTAKAAADTIEKTIADGGDLRATTDAQWDAVGAAAARADAIRRAEARARSD
B32: usp_38_diff_out_16_109_177 (protein)
chain: SAQEEADREYAEAVIKNLKELAKEAKERLKKLEEKGASEEVLKAYKELAETAKKAAERLEKALKAGEDLRKIADEEWDKVGAAAAKAAEILREEVRKKSE

Target: T1, USP38, Q8NB14
Experiment: median log2 fold change of GCK-ALFA target abundance (FLAG IP / Myc IP barcode read proportion) (log2 ratio); each designed protein is fused to an ALFA-tag nanobody in HEK293 cells to bring the named protein to FLAG-tagged glucokinase (GCK); Myc marks an untargeted standard; higher = target protein stabilised (more abundant)
Conditions: target protein: 3xFLAG-MCP-GCK-ALFA reporter; HEK293 landing pad (RPLP)
Outline: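 HEK293 landing-pad cells received a recombined binder library fused to the ALFA nanobody and were induced with 2 μg mL^−1 doxycycline, then transfected with a plasmid encoding a FLAG-tagged target and a Myc-tagged standard. Lysates were collected after 48 h for anti-FLAG and anti-Myc immunoprecipitation, and the circular RNA barcodes were reverse transcribed, amplified and sequenced. Target abundance for each binder is the median log2 ratio of FLAG to Myc barcode read proportions. Barcodes had to reach a proportion of at least 10^−7 in both replicates, each binder needed at least 3 barcodes per replicate, a pseudocount of 10^−6 was applied, and the two replicates were pooled.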

Binder	median log2 fold change
B1	-0.0926
B2	0.179
B3	-0.105
B4	0.107
B5	-0.0394
B6	-0.756
B7	-0.0762
B8	0.174
B9	0.324
B10	0.0845
B11	-0.397
B12	-0.344
B13	0.00197
B14	-0.622
B15	-0.358
B16	-0.191

Binder	median log2 fold change
B17	0.215
B18	0.125
B19	0.00535
B20	0.457
B21	0.0957
B22	-0.352
B23	0.188
B24	-0.515
B25	0.375
B26	0.237
B27	0.243
B28	0.371
B29	0.316
B30	0.0614
B31	-0.0935
B32	0.0634
